From PubChem BioAssay (EPA / NIEHS) come the findings set out here.

Records with an inconclusive call do not appear. Active and inactive are the calls of the source. Rule for the calls, unless noted: active = hit-call score of the fitted dose curve at least 0.9, where 1 is the maximum; inactive = score below 0.9.

Broadly, the AC50 is the midpoint of the concentration-response curve, whichever way the signal moves.

The target of assay [1] is Estrogen-related receptor gamma (Homo sapiens) (UniProt P62508). Description: ATG_ERRg_TRANS: Attagene TRANS-FACTORIAL HepG2 Assay for human Estrogen-Related Receptor gamma (ERRg) (AID 2282977; active = hit-call score of the fitted dose curve at least 0.9, where 1 is the maximum;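 note: hits increase reporter signal over DMSO so potencies reflect activators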). Particulars: HepG2 Attagene TRANS reporter, ERRg transactivation. In a few lines:
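Induction of reporter transcripts through a chimeric NR-Gal4 protein is quantified in transfected human HepG2 liver cells after 24 h chemical exposure, using RT-PCR with capillary electrophoresis detection and DMSO as baseline.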

For assay [2], the target named is Oxysterols receptor LXR-alpha (Homo sapiens) (UniProt Q13133). Description: ATG_LXRa_TRANS: Attagene TRANS-FACTORIAL HepG2 Assay for human Liver X Receptor alpha (LXRa) (AID 2282980; active = hit-call score of the fitted dose curve at least 0.9, where 1 is the maximum). As to conditions: HepG2 Attagene TRANS reporter, LXRa transactivation. In a few lines: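 HepG2 cells transiently transfected with GAL4-UAS reporter units for chimeric NR-Gal4 proteins, exposed to chemicals for 24 h. Reporter mRNA quantified by RT-PCR and capillary electrophoresis; gain of signal fitted relative to DMSO.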
Sequence of Oxysterols receptor LXR-alpha (Homo sapiens) (Q13133 whole entry, looked up, the tested form may be a part): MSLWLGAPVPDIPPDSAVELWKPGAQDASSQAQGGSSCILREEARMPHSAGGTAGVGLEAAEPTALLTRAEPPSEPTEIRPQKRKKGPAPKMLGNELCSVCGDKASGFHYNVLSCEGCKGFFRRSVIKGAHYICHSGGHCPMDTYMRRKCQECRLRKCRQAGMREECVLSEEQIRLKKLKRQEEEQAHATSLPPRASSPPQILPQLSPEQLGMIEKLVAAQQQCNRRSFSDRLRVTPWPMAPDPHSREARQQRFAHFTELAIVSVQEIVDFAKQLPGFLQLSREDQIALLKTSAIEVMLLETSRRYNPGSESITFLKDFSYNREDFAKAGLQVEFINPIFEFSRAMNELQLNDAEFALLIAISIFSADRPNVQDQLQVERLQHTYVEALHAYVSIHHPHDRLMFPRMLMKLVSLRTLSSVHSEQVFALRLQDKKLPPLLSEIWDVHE

For assay [3], the target named is Oxysterols receptor LXR-beta (Homo sapiens) (UniProt P55055). Description: ATG_LXRb_TRANS: Attagene TRANS-FACTORIAL HepG2 Assay for human Liver X Receptor beta (LXRb) (AID 2282981; active = hit-call score of the fitted dose curve at least 0.9, where 1 is the maximum). Particulars: HepG2 Attagene TRANS GAL4-LXRb reporter, mRNA. In a few lines:
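Multiplexed reporter assay, HepG2, 24 h dosing. Fluorescence of labelled RT-PCR products after capillary electrophoresis gives transcript level; positive fitting direction relative to DMSO.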

Assay [4] deals with Hepatocyte nuclear factor 4-alpha (Homo sapiens) (UniProt P41235). Briefly: ATG_HNF4a_TRANS: Attagene TRANS-FACTORIAL HepG2 Assay for human Hepatocyte Nuclear Factor 4 alpha (HNF4a) (AID 2282982; active = hit-call score of the fitted dose curve at least 0.9, where 1 is the maximum). Particulars: HepG2 HNF4a transactivation reporter, mRNA readout. In a few lines: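 Endpoint reflects transcriptional activation of a GAL4-UAS reporter by an HNF4a-GAL4 chimera in transfected HepG2 cells, 24 h post-dosing. Fluorescence from RT-PCR products separated by capillary electrophoresis; DMSO baseline.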
Sequence of Hepatocyte nuclear factor 4-alpha (Homo sapiens) (P41235 whole entry, looked up, the tested form may be a part): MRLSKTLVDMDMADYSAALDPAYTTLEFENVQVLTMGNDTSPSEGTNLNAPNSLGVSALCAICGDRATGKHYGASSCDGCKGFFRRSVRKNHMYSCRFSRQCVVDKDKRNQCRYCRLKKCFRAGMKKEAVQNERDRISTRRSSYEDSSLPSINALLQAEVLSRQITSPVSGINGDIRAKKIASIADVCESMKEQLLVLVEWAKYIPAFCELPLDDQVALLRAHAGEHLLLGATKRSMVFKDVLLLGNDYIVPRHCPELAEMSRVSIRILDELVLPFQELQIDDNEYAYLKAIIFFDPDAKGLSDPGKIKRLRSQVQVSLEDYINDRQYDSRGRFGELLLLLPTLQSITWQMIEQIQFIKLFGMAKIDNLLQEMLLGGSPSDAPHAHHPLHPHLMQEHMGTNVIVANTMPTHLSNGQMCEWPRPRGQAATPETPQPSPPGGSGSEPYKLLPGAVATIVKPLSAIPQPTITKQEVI

A short description of assay [5]: ATG_M_06_TRANS: Attagene TRANS-FACTORIAL HepG2 Assay for M06 Transcription Factor (Internal Marker) (AID 2282983; active = hit-call score of the fitted dose curve at least 0.9, where 1 is the maximum). As to conditions: HepG2 Attagene TRANS M06 internal marker reporter. In a few lines: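 mRNA levels of a reporter transcript, quantified as FAM fluorescence on capillary electrophoresis, served as readout. HepG2 cells expressing exogenous GAL4-chimera reporter constructs were exposed for 24 h. Gain of signal over DMSO was evaluated.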

The target of assay [6] is Transcriptional activator Myb (Homo sapiens) (UniProt P10242). Description: ATG_Myb_CIS: Attagene CIS-FACTORIAL HepG2 Assay for human Myeloblastosis (Myb) Proto-Oncogene Transcription Factor (AID 2282986). Particulars: HepG2 Attagene CIS-FACTORIAL Myb reporter transcription; actives raise or lower the signal. In a few lines: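 Multiplexed cis-reporter system in HepG2: transient transfection, 24 h treatment, mRNA readout by RT-PCR and capillary electrophoresis. Both increases and decreases are scored versus DMSO negative control.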
Sequence of Transcriptional activator Myb (Homo sapiens) (P10242 whole entry, looked up): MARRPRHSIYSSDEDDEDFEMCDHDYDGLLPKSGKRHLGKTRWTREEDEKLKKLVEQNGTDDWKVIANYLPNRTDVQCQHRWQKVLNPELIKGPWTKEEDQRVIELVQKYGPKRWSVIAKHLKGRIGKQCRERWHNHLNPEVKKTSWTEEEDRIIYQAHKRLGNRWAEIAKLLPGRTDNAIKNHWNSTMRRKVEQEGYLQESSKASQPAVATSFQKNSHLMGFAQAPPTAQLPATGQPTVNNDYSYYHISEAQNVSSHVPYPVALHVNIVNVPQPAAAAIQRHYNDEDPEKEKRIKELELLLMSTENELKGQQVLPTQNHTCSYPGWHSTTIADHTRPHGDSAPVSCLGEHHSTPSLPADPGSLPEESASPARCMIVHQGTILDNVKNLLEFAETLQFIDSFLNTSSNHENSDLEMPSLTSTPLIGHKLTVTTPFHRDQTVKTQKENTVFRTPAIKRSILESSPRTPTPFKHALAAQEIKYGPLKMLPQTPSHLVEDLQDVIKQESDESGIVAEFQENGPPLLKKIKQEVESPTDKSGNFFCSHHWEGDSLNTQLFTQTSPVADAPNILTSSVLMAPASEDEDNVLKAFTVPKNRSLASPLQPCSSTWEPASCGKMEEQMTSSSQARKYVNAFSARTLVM

Assay [7] has as its target Nuclear respiratory factor 1 (Homo sapiens) (UniProt Q16656). Description: ATG_NRF1_CIS: Attagene CIS-FACTORIAL HepG2 Assay for human Nuclear Respiratory Factor 1 (NRF1) Orphan Gene (AID 2282987). As to conditions: HepG2 NRF1 cis-element reporter, Attagene multiplex; actives raise or lower the signal. In a few lines: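 Endogenous factor activity was captured via cis-element-driven reporter transcripts in HepG2 cells. Following 24 h chemical treatment, transcripts were quantified by RT-PCR and capillary electrophoresis.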

The target of assay [8] is Myc proto-oncogene protein (Homo sapiens) (UniProt P01106). Briefly: ATG_Myc_CIS: Attagene CIS-FACTORIAL HepG2 Assay for human Myelocytomatosis (Myc) Proto-Oncogene Transcription Factor (AID 2282990). As to conditions: HepG2, Attagene cis-reporter transcription factor activity; actives raise or lower the signal. The method, boiled down:
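Transiently transfected HepG2 cells bearing cis-promoter reporter units for endogenous transcription factors; 24 h exposure. Reporter mRNA measured by RT-PCR, 6-FAM primer extension, HpaI cut and capillary electrophoresis; bidirectional fit relative to DMSO.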

A short description of assay [9]: ATG_NF_kB_CIS: Attagene CIS-FACTORIAL HepG2 Assay for human Nuclear Factor Kappa B (NF-kB) (AID 2282991). As to conditions: HepG2 Attagene cis-factorial NF-kB reporter mRNA; actives raise or lower the signal. The method, boiled down:
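After 24 h compound incubation, transfected HepG2 cells yield total RNA; reporter cDNA is PCR-amplified, end-labelled with 6-FAM, HpaI-digested and analysed on a genetic analyser. Endogenous factor activity, DMSO-referenced bidirectional fit.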

Assay [10] in a line: ATG_NRF2_ARE_CIS: Attagene CIS-FACTORIAL HepG2 Assay for human Nuclear Factor Erythroid 2 Related Factor 2 (NFR2) response to Antioxidant Response Elements (ARE) (AID 2282992).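 Note: reporter mRNA level measured by RT-PCR and capillary electrophoresis fluorescence.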 Particulars: HepG2 Attagene ARE/NRF2 reporter, transcription factor activity; actives raise or lower the signal. The method, boiled down:
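Using transiently transfected HepG2 cells exposed for 24 h, reporter mRNA levels were determined by RT-PCR with fluorescent primer extension and capillary electrophoresis, analysed for gain or loss of signal against DMSO.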

Assay [11] can be described thus: ATG_Oct_MLP_CIS: Attagene CIS-FACTORIAL HepG2 Assay for human Octamer-Binding Transcription Factor (Oct) (AID 2282993). Particulars: HepG2 Attagene cis-factorial Oct reporter, mRNA; actives raise or lower the signal. The method, boiled down:
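Read-out: reporter mRNA via RT-PCR plus capillary electrophoresis of 6-FAM-labelled fragments. Transiently transfected HepG2, 24 h exposure, endogenous TF activity on cis elements. Gain or loss of signal fitted relative to DMSO.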

Assay [12] in a line: BSK_3C_TissueFactor: BioMAP Diversity Plus: 3C Assay for Tissue Factor Biomarker Activity (AID 2282997). Particulars: BioMAP 3C HUVEC, tissue factor biomarker readout; actives raise or lower the signal. The method, boiled down:
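Tissue Factor measured by ELISA, 24 h after treatment of primary HUVEC in the BioMAP 3C setting.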

Assay [13] can be described thus: BSK_3C_uPAR: BioMAP Diversity Plus: 3C Assay for Urokinase-type plasminogen activator receptor (uPAR) Biomarker Activity (AID 2282998). As to conditions: BioMAP 3C HUVEC, uPAR biomarker ELISA; actives raise or lower the signal. The method, boiled down:
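HUVEC primary cells; 24 h post-dose; uPAR by ELISA; gain or loss of signal fitted bidirectionally vs DMSO baseline.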
In general terms: ELISA stands for enzyme-linked immunosorbent assay.

A short description of assay [14]: BSK_3C_VCAM1: BioMAP Diversity Plus: 3C Assay for Vascular cell adhesion molecule 1 (VCAM1) Biomarker Activity (AID 2282999). As to conditions: BioMAP 3C HUVEC, VCAM1 ELISA, cytokine-stimulated; actives raise or lower the signal. The method, boiled down:
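HUVEC primary cells, 24 h compound exposure; VCAM-1 by ELISA; gain/loss of signal fitted bidirectionally vs DMSO baseline.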

Assay [15] can be described thus: ATG_M_32_TRANS: Attagene TRANS-FACTORIAL HepG2 Assay for M32 Transcription Factor (Internal Marker) (AID 2282984; active = hit-call score of the fitted dose curve at least 0.9, where 1 is the maximum;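 note: transcript level of a background control reporter unit measured by RT-PCR and capillary electrophoresis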). As to conditions: HepG2 Attagene TRANS M32 internal marker reporter. In a few lines:
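Internal-marker readout from a multiplexed transcription reporter panel. HepG2 cells were transfected with GAL4-UAS reporter units, treated 24 hours, and reporter transcript levels determined by fluorescence after RT-PCR and capillary separation.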

Assay [16] has as its target Nuclear receptor subfamily 4 group A member 2 (Homo sapiens) (UniProt P43354). Description: ATG_NURR1_TRANS: Attagene TRANS-FACTORIAL HepG2 Assay for human Nuclear Receptor Related Protein 1 (NURR1) (AID 2282985; active = hit-call score of the fitted dose curve at least 0.9, where 1 is the maximum). As to conditions: HepG2 Attagene TRANS reporter, mRNA readout. The method, boiled down: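 Endpoint: reporter mRNA increase relative to DMSO. HepG2 cells transfected with reporter units, treated 24 h; RNA processed by RT-PCR, labelling, HpaI digestion and capillary electrophoresis.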

For assay [17], the target named is Cellular tumor antigen p53 (Homo sapiens) (UniProt P04637). Briefly: ATG_p53_CIS: Attagene CIS-FACTORIAL HepG2 Assay for human p53 Transcription Factor (AID 2282994). As to conditions: HepG2 p53 cis-element reporter, Attagene mRNA; actives raise or lower the signal. The method, boiled down:
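In HepG2 cells, reporter transcription units under cis-regulatory promoters were transiently introduced. Following 24 h treatment, RNA was processed to labelled, digested cDNA fragments read by capillary electrophoresis; fitting was bidirectional versus DMSO.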

A short description of assay [18]: ATG_NFI_CIS: Attagene CIS-FACTORIAL HepG2 Assay for human Nuclear Factor I (NFI) (AID 2282989). As to conditions: HepG2 cis-regulatory reporter, NFI response element transcription; actives raise or lower the signal. The method, boiled down: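 Read-out: reporter mRNA via RT-PCR plus capillary electrophoresis with fluorescence detection. Transiently transfected HepG2 (endogenous TF activity on cis promoters), 24 h compound exposure; gain or loss of signal fitted against DMSO.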

Sequence of Cellular tumor antigen p53 (Homo sapiens) (P04637 whole entry, looked up, the tested form may be a part): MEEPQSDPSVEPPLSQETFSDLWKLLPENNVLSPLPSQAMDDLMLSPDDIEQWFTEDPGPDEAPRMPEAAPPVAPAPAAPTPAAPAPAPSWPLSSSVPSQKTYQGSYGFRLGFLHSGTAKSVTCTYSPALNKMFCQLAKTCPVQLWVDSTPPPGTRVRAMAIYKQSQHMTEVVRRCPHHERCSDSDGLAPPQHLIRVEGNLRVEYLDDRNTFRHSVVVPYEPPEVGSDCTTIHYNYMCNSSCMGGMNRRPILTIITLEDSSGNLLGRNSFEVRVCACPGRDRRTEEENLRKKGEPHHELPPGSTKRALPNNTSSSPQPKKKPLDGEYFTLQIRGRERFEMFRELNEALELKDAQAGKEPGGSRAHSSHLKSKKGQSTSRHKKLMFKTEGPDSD
Sequence of Oxysterols receptor LXR-beta (Homo sapiens) (P55055 whole entry, looked up, the tested form may be a part): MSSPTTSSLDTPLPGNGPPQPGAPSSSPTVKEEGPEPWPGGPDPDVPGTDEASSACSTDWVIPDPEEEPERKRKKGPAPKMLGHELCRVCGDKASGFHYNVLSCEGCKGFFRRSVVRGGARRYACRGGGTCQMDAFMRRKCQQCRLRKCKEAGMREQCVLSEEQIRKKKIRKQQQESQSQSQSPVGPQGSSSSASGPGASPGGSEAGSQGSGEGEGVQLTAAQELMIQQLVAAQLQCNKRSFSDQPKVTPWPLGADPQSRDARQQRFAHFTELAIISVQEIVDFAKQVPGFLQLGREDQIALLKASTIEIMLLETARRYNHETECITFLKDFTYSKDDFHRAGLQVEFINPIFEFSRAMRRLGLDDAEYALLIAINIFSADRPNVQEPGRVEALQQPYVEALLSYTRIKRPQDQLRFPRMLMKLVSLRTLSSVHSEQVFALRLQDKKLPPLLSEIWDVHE
Sequence of Estrogen-related receptor gamma (Homo sapiens) (P62508 whole entry, looked up, the tested form may be a part): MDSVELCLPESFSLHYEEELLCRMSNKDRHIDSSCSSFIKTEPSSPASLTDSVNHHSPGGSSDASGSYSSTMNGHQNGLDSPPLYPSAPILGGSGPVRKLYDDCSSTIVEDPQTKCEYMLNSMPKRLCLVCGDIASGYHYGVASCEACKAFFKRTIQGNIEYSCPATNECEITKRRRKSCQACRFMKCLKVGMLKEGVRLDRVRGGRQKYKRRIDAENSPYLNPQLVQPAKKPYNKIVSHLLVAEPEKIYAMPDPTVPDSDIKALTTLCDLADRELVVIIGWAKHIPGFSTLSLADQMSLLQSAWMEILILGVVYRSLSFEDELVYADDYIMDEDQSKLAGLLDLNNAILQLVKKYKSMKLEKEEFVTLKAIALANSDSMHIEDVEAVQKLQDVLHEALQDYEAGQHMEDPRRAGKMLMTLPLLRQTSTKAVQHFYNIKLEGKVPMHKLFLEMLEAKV
Sequence of Nuclear respiratory factor 1 (Homo sapiens) (Q16656 whole entry, looked up): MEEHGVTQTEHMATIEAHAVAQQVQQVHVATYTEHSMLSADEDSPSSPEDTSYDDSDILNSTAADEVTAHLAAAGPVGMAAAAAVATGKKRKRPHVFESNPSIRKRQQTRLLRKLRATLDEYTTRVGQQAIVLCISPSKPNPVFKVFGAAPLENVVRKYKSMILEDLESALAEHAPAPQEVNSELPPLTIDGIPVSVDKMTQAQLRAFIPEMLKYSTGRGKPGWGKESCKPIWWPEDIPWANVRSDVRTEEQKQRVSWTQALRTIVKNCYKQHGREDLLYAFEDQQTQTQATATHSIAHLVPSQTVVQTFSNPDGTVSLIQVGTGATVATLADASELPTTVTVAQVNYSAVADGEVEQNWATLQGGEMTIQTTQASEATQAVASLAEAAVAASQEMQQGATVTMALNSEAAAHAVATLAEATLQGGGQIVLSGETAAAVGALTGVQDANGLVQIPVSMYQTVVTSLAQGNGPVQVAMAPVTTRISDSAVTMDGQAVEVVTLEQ
Sequence of Myc proto-oncogene protein (Homo sapiens) (P01106 whole entry, looked up): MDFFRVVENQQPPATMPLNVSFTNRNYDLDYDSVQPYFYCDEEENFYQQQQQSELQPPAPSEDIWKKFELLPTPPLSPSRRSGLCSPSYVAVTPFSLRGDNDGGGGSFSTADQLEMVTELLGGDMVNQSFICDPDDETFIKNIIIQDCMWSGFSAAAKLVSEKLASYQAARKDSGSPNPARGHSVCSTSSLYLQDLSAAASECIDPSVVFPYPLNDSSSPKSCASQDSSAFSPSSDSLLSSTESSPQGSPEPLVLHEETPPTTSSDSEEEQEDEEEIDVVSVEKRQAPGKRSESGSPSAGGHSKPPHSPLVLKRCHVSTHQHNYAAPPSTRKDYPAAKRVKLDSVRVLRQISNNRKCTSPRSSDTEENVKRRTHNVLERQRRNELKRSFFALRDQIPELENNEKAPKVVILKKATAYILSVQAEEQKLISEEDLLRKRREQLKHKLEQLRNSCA
Sequence of Nuclear receptor subfamily 4 group A member 2 (Homo sapiens) (P43354 whole entry, looked up): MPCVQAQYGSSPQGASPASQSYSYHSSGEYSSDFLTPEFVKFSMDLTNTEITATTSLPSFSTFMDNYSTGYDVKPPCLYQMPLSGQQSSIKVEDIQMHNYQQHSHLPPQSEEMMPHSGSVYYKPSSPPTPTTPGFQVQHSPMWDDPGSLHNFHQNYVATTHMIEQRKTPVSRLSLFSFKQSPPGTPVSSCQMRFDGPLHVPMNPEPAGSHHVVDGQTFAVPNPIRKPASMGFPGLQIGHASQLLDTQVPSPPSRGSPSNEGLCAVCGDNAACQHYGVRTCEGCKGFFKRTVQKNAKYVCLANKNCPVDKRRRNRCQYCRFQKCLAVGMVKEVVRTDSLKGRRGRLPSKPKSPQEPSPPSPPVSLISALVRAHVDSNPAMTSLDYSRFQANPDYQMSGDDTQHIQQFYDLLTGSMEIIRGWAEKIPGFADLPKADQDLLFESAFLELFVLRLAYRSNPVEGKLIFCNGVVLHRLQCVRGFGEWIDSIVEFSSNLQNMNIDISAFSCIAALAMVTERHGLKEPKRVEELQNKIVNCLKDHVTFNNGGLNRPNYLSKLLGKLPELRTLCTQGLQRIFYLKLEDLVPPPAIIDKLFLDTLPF

On to `C=C(C)[C@H]1Cc2c(ccc3c2O[C@@H]2COc4cc(OC)c(OC)cc4[C@@H]2C3=O)O1`, for which the molecule was classed as inactive in [1], in [2], in assay [3], in assay [4], in assay [5] and in assay [6]. For the same molecule, the molecule was classed as inactive in [7] and in assay [8]. Besides, the AC50 in [9] is 0.063 µM (active); in assay [10], 0.00527 µM (active); in assay [11], 0.0306 µM (active); in assay [12], 8.69 µM (active); in assay [13], 7.25 µM (active); in [14], 20 µM (active).
Take `CC(COc1ccc(Oc2ccccc2)cc1)Oc1ccccn1` (configuration not stated): the call in [1], in assay [2], in assay [3], in [4], in assay [15] and in [16] was inactive. Further, the molecule was called inactive in [6], in assay [7], in assay [17], in assay [12] and in assay [14]. In addition, the AC50 was 13.8 µM (active) in [9], 13 µM (active) in [11] and 23.6 µM (active) in [13].
Regarding `CNC(=O)ON=C(SC)C(=O)N(C)C`, the result in assay [1], in assay [3], in [4], in [6], in assay [7] and in assay [18] was inactive. In addition, the call in assay [8], in assay [9], in assay [17], in [12], in assay [13] and in assay [14] was inactive. The AC50 in [10] was 24.9 µM (active); in assay [11], 18.9 µM (active).
Regarding `CC1(C(=O)Nc2ccc(O)c(Cl)c2Cl)CCCCC1`, the result in [1], in [3], in assay [4], in assay [5], in assay [16] and in assay [6] was inactive. The result in [7], in assay [9], in assay [17], in assay [12], in assay [13] and in assay [14] was inactive. For the same molecule, the results for the AC50 in assay [2], in [10] and in assay [11] were 50 µM (active), 8.84 µM (active) and 22.2 µM (active), respectively.
